Results filed as inconclusive are left out. The source made the active and inactive calls. Unless noted, calls follow the shape of the full dose curve.
Tests used:
[1] = Nuclear factor erythroid 2-related factor 2/antioxidant responsive element (Nrf2/ARE) small molecule agonists: qHTS cell viability counter screen in human keratinocytes (AID 1919968; active = well fitted curve in the direction sought with a large enough effect in the repeat runs; an effect the other way counts as inactive or inconclusive; also: nearly all actives have a fitted effect of over 55% in size)
How it was run: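 Cells of the KeratinoSens line were plated at 1,500 per well and left for 5 h before compound transfer from DMSO stocks. After a 23 h incubation (37 C, 5% CO2), CellTiter-Fluor was added. Signal was taken as fluorescence intensity 1 h later.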

[2] = Nuclear factor erythroid 2-related factor 2/antioxidant responsive element (Nrf2/ARE) small molecule agonists: luciferase reporter gene qHTS assay in human keratinocytes (AID 1919969); also: nearly all actives have a fitted effect of over 35% in size
[3] = molecular target: KiSS-1 receptor (Homo sapiens) (UniProt Q969F8); assay: Human kisspeptin (KISS1R) small molecule agonists, calcium flux assay in KISS1R-HEK293 cells (AID 1920064; active = well fitted curve in the direction sought with a large enough effect in the repeat runs; an effect the other way counts as inactive or inconclusive)
How it was run: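 Cell line: HEK293, stable human KISS1R. Dye loading 1 h at 37 C after 18 h culture. Read: kinetic fluorescence, 480/540 nm, 3 min at 1 s intervals.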

[4] = G protein-coupled receptor (GPCR) small molecule agonists, calcium flux assay: HEK293 wild type cell line counter screen (AID 1920065)
How it was run: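 Tox21 10K compounds, 15 concentrations each in triplicate, pin-transferred in DMSO onto dye-loaded cells; kinetic read at 480/540 nm for 3 min, 1 s intervals.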

[5] = p53 small molecule agonists, cell-based qHTS assay with human liver microsomes (AID 1963577)
How it was run: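 Compounds act here after metabolic activation: human liver microsomes and NADPH, both at 0.5 mg/mL final, were co-added to p53RE-bla cells. Incubation ran 16 h at 37 C, followed by LiveBLAzer detection.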

[6] = p53 small molecule agonists, cell-based qHTS assay with rat liver microsomes (AID 1963578)
How it was run: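 Read-out is beta-lactamase reporter fluorescence (LiveBLAzer, 2 h, room temperature, dark) in p53RE-bla cells treated 16 h at 37 C with compound, rat liver microsomes and NADPH, both 0.5 mg/mL final.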

[7] = p53 small molecule agonists, cell-based qHTS assay with human liver microsomes: qHTS cell viability counter screen (AID 1963579); also: nearly all actives have a fitted effect of over 45% in size
How it was run: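 Cells carrying the p53 response-element beta-lactamase reporter are treated for 16 h at 37 C with test compounds in the presence of human liver microsomes and NADPH (both 0.5 mg/mL final); ATP-based CellTiter-Glo luminescence then reports viability.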

[8] = p53 small molecule agonists, cell-based qHTS assay with rat liver microsomes: qHTS cell viability counter screen (AID 1963580); also: nearly all actives have a fitted effect of over 45% in size
How it was run: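 Cytotoxicity counter screen: intracellular ATP read by CellTiter-Glo luminescence in the p53 reporter wells. HCT-116 p53RE-bla cells were treated for 16 h at 37 C alongside rat liver microsomes and NADPH, each 0.5 mg/mL final.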

[9] = p53 small molecule agonists, cell-based qHTS assay: qHTS cell viability counter screen (AID 1963581); also: nearly all actives have a fitted effect of over 45% in size
How it was run: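 ATP content measured by luminescence in HCT-116 p53RE-bla cells treated 16 h at 37 C, same wells as the reporter screen.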

[10] = molecular target: 5-hydroxytryptamine receptor 2A (Homo sapiens) (UniProt P28223); assay: 5-hydroxytryptamine receptor 2A (HTR2A) small molecule antagonists, cell-based qHTS assay (AID 1963586); also: nearly all actives have a fitted effect of over 45% in size; also: potency is read from the fitted curve at half-maximal effect
How it was run: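 CHO cells stably expressing human HTR2A were plated for 18 h at 37 C, then loaded with calcium dye for 1 h. Compounds were preincubated 5 min at room temperature before DOI (4 nM solution) was added. Kinetic fluorescence was read for 3 min.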

[11] = molecular target: 5-hydroxytryptamine receptor 2A (Homo sapiens) (UniProt P28223); assay: 5-hydroxytryptamine receptor 2A (HTR2A) small molecule agonists, cell-based qHTS assay (AID 1963587); also: nearly all actives have a fitted effect of over 30% in size
How it was run: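 Kinetic calcium-flux fluorescence (2 min, 1 sec intervals) after compound addition in agonist mode. HTR2A-CHO cells were cultured 18 h, then dye-loaded 1 h at 37 C.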

[12] = molecular target: Muscarinic acetylcholine receptor M1 (Homo sapiens) (UniProt P11229); assay: Cholinergic receptor muscarinic 1 (CHRM1) small molecule agonists, cell-based qHTS assay (AID 1963589); also: nearly all actives have a fitted effect of over 35% in size
How it was run: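 Homogeneous fluorescence calcium flux, agonist mode. Human M1-expressing CHO cells; compound dosed at 15 concentrations, three independent runs; signal sampled every 1 sec.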

[13] = cAMP Responsive Elements (CRE) small molecule agonists, cell-based qHTS assay (AID 1963590)
How it was run: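 HEK 293T cells stably bearing CRE-bla were plated at 2,000 cells per well and rested 18 h. Compounds, positive controls or DMSO were added for 3 h at 37 C. LiveBLAzer B/G substrate was then loaded for 2 h at room temperature.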

[14] = cAMP Responsive Elements (CRE) small molecule antagonists, cell-based qHTS assay (AID 1963591; active = well fitted inhibition curve with a large enough effect in the signal ratio in the repeat runs, not every such curve was filed as active; the % refers to the signal ratio)
How it was run: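 First, CRE-bla HEK293T cells settled 18 h at 37 C. Next, compound and 0.25 uM final NKH477 were applied for 3 h. Last, LiveBLAzer B/G substrate was loaded for 2 h at room temperature.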

[15] = molecular target: Beta-2 adrenergic receptor (Homo sapiens) (UniProt P07550); assay: Adrenergic beta2 receptor (ADRB2) small molecule antagonists, cell-based qHTS assay (AID 1963592); also: nearly all actives have a fitted effect of over 50% in size; also: potency is read from the fitted curve at half-maximal effect
How it was run: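 Assay format: CHO-ADRB2 cells, 18-20hr seeding at 37C/5% CO2, then compound plus 1nM isoproterenol agonist mix for 0.5hr RT. Homogeneous time-resolved fluorescence cAMP detection after 1hr, expressed as 665/615 nm ratio.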

[16] = molecular target: D(2) dopamine receptor (Homo sapiens) (UniProt P14416); assay: Dopamine D2 receptor (DRD2) small molecule antagonists, cell-based qHTS assay (AID 1963595; active = well fitted inhibition curve with a large enough effect in the signal ratio in the repeat runs, with a control signal flat; the % refers to the signal ratio; also: potency is read from the fitted curve at half-maximal effect)
How it was run: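 HEK293 cells stably expressing DRD2, preincubated with 0.1 mM Ro20-1724 and compounds 10 min, were stimulated with 200 nM NKH477 plus 12 nM quinpirole for 30 min at room temperature; cAMP measured by HTRF (665/620 nm).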

[17] = molecular target: Muscarinic acetylcholine receptor M1 (Homo sapiens) (UniProt P11229); assay: Cholinergic receptor muscarinic 1 (CHRM1) small molecule antagonists, cell-based qHTS assay (AID 1963588); also: nearly all actives have a fitted effect of over 40% in size
How it was run: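 Compounds were tested at 15 concentrations in three independent runs. Dye-loaded CHRM1-CHO cells were exposed 5 min at room temperature before stimulation by acetylcholine added at 50nM. Intracellular calcium was read kinetically on FDSS for 3 min.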

[18] = molecular target: Beta-2 adrenergic receptor (Homo sapiens) (UniProt P07550); assay: Adrenergic beta2 receptor (ADRB2) small molecule agonists, cell-based qHTS assay (AID 1963593);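 also: CHO cells stably overexpressing human ADRB2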
How it was run: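 CHO cells stably over-expressing ADRB2 were plated overnight at 37C, then dosed with compounds plus a stimulation mix containing 100uM IBMX and 25uM Ro-20-1724 for 0.5hr at room temperature. cAMP was measured by HTRF competition, 1hr.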

[19] = molecular target: D(2) dopamine receptor (Homo sapiens) (UniProt P14416); assay: Dopamine D2 receptor (DRD2) small molecule agonists, cell-based qHTS assay (AID 1963594); also: nearly all actives have a fitted effect of over 35% in size
How it was run: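 cAMP accumulation in DRD2-HEK293 cells measured by HTRF after 1 h detection; compounds added 10 min before NKH477 (200nM […]) forskolin-analogue stimulation, 30 min at room temperature, with Ro20-1724 present at 0.1 mM final.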

[20] = p53 small molecule agonists, cell-based qHTS assay (AID 1963582; active = well fitted activation curve with a large enough effect in the signal ratio in the repeat runs, not every such curve was filed as active; the % refers to the signal ratio)
How it was run: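 16 h compound exposure (37 C) of p53 response element–bla cells, preceded by 5 h recovery at 37 C/5% CO2; read-out via LiveBLAzer B/G FRET substrate, 2 h RT, fluorescence intensity.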

Measured: Potency

Chain of D(2) dopamine receptor (Homo sapiens) (P14416 whole entry, looked up): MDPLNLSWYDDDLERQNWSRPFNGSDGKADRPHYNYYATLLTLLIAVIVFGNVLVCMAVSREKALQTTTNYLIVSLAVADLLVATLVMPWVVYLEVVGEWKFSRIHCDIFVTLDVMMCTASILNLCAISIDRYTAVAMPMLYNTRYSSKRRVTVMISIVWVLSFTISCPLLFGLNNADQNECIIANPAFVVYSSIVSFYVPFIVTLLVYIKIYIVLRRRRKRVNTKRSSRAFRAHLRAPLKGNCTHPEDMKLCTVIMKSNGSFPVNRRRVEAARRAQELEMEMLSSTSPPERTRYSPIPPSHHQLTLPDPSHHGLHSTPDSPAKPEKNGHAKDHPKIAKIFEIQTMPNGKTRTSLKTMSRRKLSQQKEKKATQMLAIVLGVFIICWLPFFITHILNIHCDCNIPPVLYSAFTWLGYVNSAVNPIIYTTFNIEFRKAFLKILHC
Chain of Beta-2 adrenergic receptor (Homo sapiens) (P07550 whole entry, looked up): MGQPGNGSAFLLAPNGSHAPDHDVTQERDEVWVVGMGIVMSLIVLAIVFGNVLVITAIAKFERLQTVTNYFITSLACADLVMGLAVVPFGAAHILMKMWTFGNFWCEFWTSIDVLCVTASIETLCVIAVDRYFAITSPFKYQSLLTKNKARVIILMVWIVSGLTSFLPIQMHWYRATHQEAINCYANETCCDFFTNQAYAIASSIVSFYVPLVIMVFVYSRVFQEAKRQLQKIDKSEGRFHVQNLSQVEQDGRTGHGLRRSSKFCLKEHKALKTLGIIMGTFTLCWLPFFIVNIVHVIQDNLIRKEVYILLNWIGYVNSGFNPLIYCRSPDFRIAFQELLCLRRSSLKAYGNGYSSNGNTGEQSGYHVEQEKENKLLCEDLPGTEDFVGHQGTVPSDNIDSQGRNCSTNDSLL
Chain of 5-hydroxytryptamine receptor 2A (Homo sapiens) (P28223 whole entry, looked up): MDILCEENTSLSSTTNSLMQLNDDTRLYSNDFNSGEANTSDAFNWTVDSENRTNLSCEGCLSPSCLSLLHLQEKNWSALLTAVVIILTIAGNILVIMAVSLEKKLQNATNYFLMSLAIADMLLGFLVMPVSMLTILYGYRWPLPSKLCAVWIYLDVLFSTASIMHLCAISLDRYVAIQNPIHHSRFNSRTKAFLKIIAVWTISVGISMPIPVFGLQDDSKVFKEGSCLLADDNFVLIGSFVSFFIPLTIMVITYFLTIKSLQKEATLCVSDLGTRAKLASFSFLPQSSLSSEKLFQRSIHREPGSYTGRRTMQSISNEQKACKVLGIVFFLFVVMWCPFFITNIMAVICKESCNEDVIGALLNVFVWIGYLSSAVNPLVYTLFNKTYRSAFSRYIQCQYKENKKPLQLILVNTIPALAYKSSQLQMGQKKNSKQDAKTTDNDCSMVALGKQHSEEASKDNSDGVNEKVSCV
Chain of Muscarinic acetylcholine receptor M1 (Homo sapiens) (P11229 whole entry, looked up): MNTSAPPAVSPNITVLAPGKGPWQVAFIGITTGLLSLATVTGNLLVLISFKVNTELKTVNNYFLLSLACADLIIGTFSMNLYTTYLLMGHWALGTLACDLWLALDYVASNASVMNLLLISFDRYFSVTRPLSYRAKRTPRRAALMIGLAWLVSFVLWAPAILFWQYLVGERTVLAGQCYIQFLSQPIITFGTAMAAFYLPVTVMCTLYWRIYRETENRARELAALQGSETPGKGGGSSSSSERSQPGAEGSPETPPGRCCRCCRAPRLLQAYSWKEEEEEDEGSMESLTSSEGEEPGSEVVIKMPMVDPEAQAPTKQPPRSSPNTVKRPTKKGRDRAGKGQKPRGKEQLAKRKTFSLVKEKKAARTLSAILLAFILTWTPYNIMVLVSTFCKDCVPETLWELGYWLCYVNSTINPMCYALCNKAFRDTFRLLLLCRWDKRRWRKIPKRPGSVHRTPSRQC
Chain of KiSS-1 receptor (Homo sapiens) (Q969F8 whole entry, looked up): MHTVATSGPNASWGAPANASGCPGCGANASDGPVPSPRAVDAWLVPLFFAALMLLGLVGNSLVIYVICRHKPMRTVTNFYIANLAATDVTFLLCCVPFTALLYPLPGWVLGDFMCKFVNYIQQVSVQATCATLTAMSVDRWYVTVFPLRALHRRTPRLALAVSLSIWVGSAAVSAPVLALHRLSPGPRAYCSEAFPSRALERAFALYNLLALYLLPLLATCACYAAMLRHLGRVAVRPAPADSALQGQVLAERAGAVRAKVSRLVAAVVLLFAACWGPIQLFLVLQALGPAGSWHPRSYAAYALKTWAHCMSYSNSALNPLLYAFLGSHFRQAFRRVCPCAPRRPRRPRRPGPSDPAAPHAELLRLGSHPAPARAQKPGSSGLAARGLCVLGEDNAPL

C[C@@H](CN(C)C)CN1c2ccccc2Sc2ccccc21
active: [10] 0.0041 µM | [15] 29.8 µM | [16] 1.68 µM
not listed: [17] | [18] | [19] | [20]
inactive: all other assays above

CCCCOCC(C)OCC(C)O (stereo not given)
not listed: [3] | [5] | [6] | [8] | [10] | [20]
inactive: all other assays above

CCOc1ccc(OCC)c(Cl)c1
not listed: [3] | [5] | [6] | [7] | [14] | [20]
inactive: all other assays above

CCC1(c2cnc[nH]2)Cc2ccccc2C1
inactive: [1] | [2] | [4] | [11] | [17] | [12] | [13] | [15] | [16]

CC(C)(C)c1ccc(N)cc1
not listed: [3] | [5] | [6] | [10] | [20]
inactive: all other assays above

CCCCCCCCCOC(=O)CCCCC(=O)OCCCCCCC
active: [15] 15.4 µM
not listed: [9] | [11] | [12] | [18]
inactive: all other assays above

Oc1ccc2c(c1)Cc1ccccc1-2
not listed: [3] | [5] | [6] | [7] | [14] | [18] | [20]
inactive: all other assays above

CC(C)OC(=O)CCC(=O)OC(C)C
not listed: [3] | [4] | [5] | [7] | [13] | [18] | [20]
inactive: all other assays above

— PubChem BioAssay (Tox21)
